Screening data from PubChem.
Bim-Bfl-1: disrupts Bim binding to human Bfl-1; Q16548; Bead-based flow cytometry, Bim-Bfl-1 binding inhibition; inhibition, % at 10 µM; 190,000 tested, 0.12% active;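 also: 0% = wells without compound plus tracer and 100% = blocker peptide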
Bcl-xL primary: Bcl-xL (human) inhibition; Q07817; GST-Bcl-xL / FITC-Bim BH3 peptide fluorescence polarization; inhibition, % at 10.9 µM; 320,000 tested, 0.7% active;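 active = inhibition above the mean of all tested compounds plus 3 SD, cutoff set per campaign, cut at about 30% in these data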;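 also: 0% = DMSO wells and 100% = unlabeled Bim-BH3 peptide competitor; inhibitors lower millipolarization by displacing the labeled peptide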
Bcl-W Bim block: disrupts Bim peptide binding to human Bcl-W. Q92843. 190,000 tested, 0.02% active. inhibition, % at 10 µM. bead-based flow cytometry. AID 952;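 also: 0% = bound tracer without compound and 100% = peptide blocker; higher means less fluorescent Bim peptide bound to Bcl-W beads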
Target sequence (Q92843 whole entry, looked up): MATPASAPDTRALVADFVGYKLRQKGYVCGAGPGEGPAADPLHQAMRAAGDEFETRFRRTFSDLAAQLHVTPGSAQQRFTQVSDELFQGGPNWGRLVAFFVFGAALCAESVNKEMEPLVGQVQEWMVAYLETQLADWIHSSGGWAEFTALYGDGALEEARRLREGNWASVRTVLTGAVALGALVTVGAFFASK
Bcl-B Bim block: human Bim-Bcl-B interaction inhibition; bead-based flow cytometry, Bim peptide-Bcl-B binding; inhibition, % at 10 µM; 190,000 tested, 0.073% active; AID 951;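 also: 0% = tracer peptide without compound and 100% = reference inhibitor peptide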
Bim-Bcl-XL: inhibitors of Bim-Bcl-XL interaction, human | 190,000 tested, 0.04% active | AID 1007 | Q07817 | Bim peptide-Bcl-XL binding, bead flow cytometry, fluorescence | inhibition, % at 10 µM
Bcl-2 Bim block: disrupts Bim peptide binding to human Bcl-2; P10415; Bead-based flow cytometry, Bim peptide-Bcl-2 binding; inhibition, % at 10 µM; 190,000 tested, 0.06% active; AID 950; in the data active = inhibition above about 40%;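 also: 0% = no compound wells with probe peptide and 100% = reference peptide inhibitor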
Target sequence (P10415 whole entry, looked up): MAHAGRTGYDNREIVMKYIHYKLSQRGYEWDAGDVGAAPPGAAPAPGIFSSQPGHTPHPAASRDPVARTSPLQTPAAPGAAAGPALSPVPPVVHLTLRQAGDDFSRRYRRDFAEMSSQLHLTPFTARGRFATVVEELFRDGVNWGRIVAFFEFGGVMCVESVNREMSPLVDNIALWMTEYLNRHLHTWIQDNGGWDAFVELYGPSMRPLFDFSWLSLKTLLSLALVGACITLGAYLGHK
An asterisk follows results filed as active; / = no result given; + = active, no number. This is a sample that favours compounds with a hit; in the whole collection about 0.81% have one here. Rule as the data show it, unless noted: active = inhibition above about 40%.

SMILES	Bim-Bfl-1	Bcl-xL primary	Bcl-W Bim block	Bcl-B Bim block	Bim-Bcl-XL	Bcl-2 Bim block
CN(CCC#N)C(=O)COC(=O)c1c2c(nc3ccccc13)/C(=C/c1ccco1)CC2	14	44*	15	16	25	19
NC(CO)C(=O)NNCc1ccc(O)c(O)c1O (configuration not stated)	18	36*	8	-17	-1	9
O=C(CN1CCSCC1)N1CCc2[nH]c3ccc(Br)cc3c2C1	-1	/	1	-1	0	1
COc1ccc(C2C=C(c3ccc(C)cc3)Nc3ncnn32)cc1 (configuration not stated)	-1	/	-1	-1	0	-3
Cc1cccc[n+]1C1C(c2ccccc2)C(C#N)=C(C(=C=[N-])C#N)NC1(O)C1CC1 (configuration not stated)	0	44*	0	0	0	0
CSC1=NSC2=NC(=O)/C(=C\c3cccs3)C(=N)N12	-3	7	-5	-6	-11	-1
CC1CCCCN1C(=O)Cn1nnc(-c2cccnc2)n1 (configuration not stated)	-16	85*	1	-7	-3	-10
COc1ccc(CNC(=O)CNC(=O)N2CC(=O)Nc3ccccc32)cc1	/	7	/	/	/	/
CN(C)C1=NCCN1CC1CCCCCC1	/	4	/	/	/	/
Cc1ccc(-c2cc(C(=O)NC3=NCCS3)c3ccccc3n2)cc1C	1	90*	-1	-9	-7	-1
CCCCn1c(N)c(N(CCC(C)C)C(=O)c2ccc3c(c2)OCCO3)c(=O)[nH]c1=O	/	-3	/	/	/	/
Cn1ncc([N+](=O)[O-])c1C(=O)n1nnc2ccccc21	2	/	2	-1	5	1
CCOc1ccc(C(=O)C[n+]2cccc3cc(C)ccc32)cc1	/	35*	/	/	/	/
CCOc1ccc(CNc2ccc(N3CCCC3)cc2)cc1	42*	16	28	-12	6	13
Cc1ccccc1NC(=O)CSc1cn[nH]n1	/	6	/	/	/	/
S=C(NCCc1ccccc1)NCCc1ccccc1	44*	-6	29	24	39	22
CC#CC(=O)N1CCC(Oc2cccc(C(=O)NCc3ccccn3)c2)CC1	/	-7	/	/	/	/
O=C(Nc1nnc(C2CC2)s1)C1Cc2ccccc2CN1S(=O)(=O)c1ccccc1F (configuration not stated)	/	0	9	/	13	77*
CCOc1cc(CNc2ccc(N3CCCC3)cc2)cc(Cl)c1OC	4	20	3	0	0	1
O=[N+]([O-])c1ccc(N/N=C/c2ccc(O)c(O)c2O)c(S(=O)(=O)N2CCOCC2)c1	63*	/	40*	10	15	27
CC(C)CN(C(=O)COC(=O)c1ccccn1)c1c(N)n(Cc2ccccc2)c(=O)[nH]c1=O	/	-8	/	/	/	/
Nc1ccc2nc3c(=O)n(C4CCCCC4)c(=O)[nH]c3nc2c1	/	+	/	/	/	/
CCOc1ccc(C2C=C(c3ccc(F)cc3)Nc3ncnn32)cc1 (configuration not stated)	-9	38*	1	-10	0	-3
CC(C)n1cc(C(=O)c2ccccc2O)cc(C#N)c1=O	-5	4	-4	-5	-6	-5
CN1C=CC2=C(C#N)C(N)C(C#N)(C#N)C(c3ccccc3)C2C1 (configuration not stated)	0	90*	-2	0	-2	-2
SMILES	Bim-Bfl-1	Bcl-xL primary	Bcl-W Bim block	Bcl-B Bim block	Bim-Bcl-XL	Bcl-2 Bim block
CCOC(=O)N1CCN(CC(O)COc2ccccc2[N+](=O)[O-])CC1 (configuration not stated)	/	3	/	/	/	/
CCC(=O)Nc1cc(C)c(NC(=O)CCc2ccccc2)cn1	0	49*	-1	0	-1	-2
Cc1ccc(C)c(S(=O)(=O)NC(C)C(=O)NCc2ccccn2)c1 (configuration not stated)	/	-5	/	/	/	/
Cc1ccc(S(=O)(=O)N(C)CC(=O)O/N=C(\N)c2ccc([N+](=O)[O-])cc2)cc1	-15	2	0	-11	-7	-12
C(=Nc1cccc2c(N=Cc3ccco3)cccc12)c1ccco1	2	82*	6	3	3	1
Nc1c(C(=O)NCc2ccco2)sc2nc3c(cc12)C(=O)CCC3	48*	12	42*	6	16	20
N#C/C(=C\c1ccccc1[N+](=O)[O-])C(=O)NCc1ccccc1	/	34*	/	/	/	/
Cc1oc(/N=C/c2ccc(O)cc2O)c(C#N)c1C	-3	64*	-1	-2	-3	-1
CN=C(c1ccc(C)cc1)n1c(=S)nc(-c2ccc(C)cc2)n(C)c1=S	-5	8	-8	-8	-3	-4
O=C(Oc1ccc(-c2cnc3ccccc3n2)cc1)c1cc([N+](=O)[O-])ccc1Cl	0	9	1	-9	-1	-7
Cc1ccc(C=Nc2cccnc2N)cc1	3	60*	1	-3	-1	-1
CNCc1ccccc1Sc1ccc(O)c(O)c1	46*	15	21	1	6	17
COc1ccc(CCNC(=O)c2ccc3nc(-c4ccco4)c(-c4ccco4)nc3c2)cc1OC	42*	21	19	0	6	11
O=C(COc1ccc(F)cc1Br)NCc1ccccn1	-1	0	0	-1	-1	4
c1cc2c(cc1NC1CCCCCC1)OCO2	/	34*	/	/	/	/
O=C(CCN1C(=O)S/C(=C\c2ccc(F)cc2)C1=O)Nc1ccc(O)cc1C(=O)O	/	9	/	/	/	/
N#Cc1c(N)sc(=S)c2c1CCCC2	5	142*	0	-15	0	3
O=C(CSc1nnnn1C1CCCC1)N1CCCc2ccccc21	-14	-1	4	-9	-2	-9
c1ccc(CCNc2nc3ccccc3n3nnnc23)cc1	-10	8	3	-7	-9	-7
CC(C)(C)OC(=O)NCc1ccc(CNC(=O)c2nc[nH]c2C(=O)N2CCN(c3ccccc3)CC2)cc1	/	0	/	/	/	/
CN=C(c1ccco1)n1c(=S)nc(-c2ccco2)n(C)c1=S	5	33*	-7	-38	-18	-16
Cc1c(Br)c(O)c(Br)c2sc(=O)oc12	/	36*	/	/	/	/
NC(=O)C1CCN(C(=O)CCNS(=O)(=O)c2ccccc2F)CC1	/	5	/	/	/	/
COc1cccc(C(=O)N2CCN(C(=O)c3cccc(F)c3)CC2)c1	-8	76*	0	-3	-1	-7
CCOC(=O)c1ccc(N(C(=O)c2ccco2)C(C(=O)NC2CCCC2)c2ccncc2)cc1 (configuration not stated)	/	-2	/	/	/	/
CCN(CC)C(=O)CSc1nnc2nnc3cc(C)ccc3n12	/	28	/	/	/	/
CCC(C)(C)c1ccc(OCC(=O)Nc2ccncc2)cc1	/	69*	/	/	/	/
